Rows were chosen to be rich in hits. Some 3.5% of all compounds tested hit in one or more screens of this group.
TEAD-YAP block = TEAD-YAP interaction inhibition; HEK-TIYL cells, TEAD-Gal4/YAP UAS-luciferase luminescence; inhibition, % at 9.12 µM; 640,000 compounds, 1.4% hits; in the data active = inhibition above about 32%;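 note: 0% = median of test compound wells and 100% = reference inhibitor wells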
FBW7 act = human FBW7 E3 ligase activation, primary screen | AlphaScreen FBW7–phospho-cyclin E peptide binding, activator screen | normalized activity (activation), % at 26.1 µM | 650,000 compounds, 0.13% hits | Q969H0; in the data active = normalized activity above about 1.9%;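 note: purified mutant Fbw7 with reduced substrate affinity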
GPR151 ag = human GPR151 activation; Q8TDV0; PathHunter beta-arrestin GPR151 cells, luminescence; activation, % at 11.2 µM; 650,000 compounds, 1% hits; AID 1508602; in the data active = activation above about 4.9%;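 note: 0% = median of compound wells and 100% = cells with positive control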
Target sequence (Q8TDV0 whole entry, looked up): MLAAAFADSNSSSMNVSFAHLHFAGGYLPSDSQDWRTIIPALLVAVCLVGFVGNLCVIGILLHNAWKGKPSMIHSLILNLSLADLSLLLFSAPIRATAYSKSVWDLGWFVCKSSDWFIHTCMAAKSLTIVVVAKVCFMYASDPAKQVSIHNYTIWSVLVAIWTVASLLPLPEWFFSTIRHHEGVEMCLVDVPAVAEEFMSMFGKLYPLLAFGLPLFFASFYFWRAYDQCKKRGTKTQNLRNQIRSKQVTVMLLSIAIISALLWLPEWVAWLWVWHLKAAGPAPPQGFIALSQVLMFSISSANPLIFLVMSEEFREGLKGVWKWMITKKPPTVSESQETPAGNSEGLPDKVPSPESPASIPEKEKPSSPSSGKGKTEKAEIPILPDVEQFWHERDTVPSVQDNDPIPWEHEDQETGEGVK
MITF inh = inhibitors of human MITF | O75030 | AlphaScreen MITF homodimerization, bead proximity signal | inhibition, % at 2.6 µM | 650,000 compounds, 0.91% hits; in the data active = inhibition above about 50%;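 note: 0% = vehicle wells with protein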
GPR151 conf act = confirmation of human GPR151 activators; shares compounds with GPR151 ag; GPR151 PathHunter beta-arrestin cells, luminescence, 90 min; % of EA-reagent control over plate median; activation, % at 11.2 µM; 6,700 tested, under 10 active; AID 1508609;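 active = mean percent activation across replicates above the confirmation screen cutoff of 4.91%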
GPR119 counter = activates human GPR119 in a GPR151 counter-screen | shares compounds with GPR151 ag | GPR119 PathHunter beta-arrestin cells, luminescence, 90 min; 0 = compound-well median, 100 = enzyme-acceptor control | activation, % at 11.2 µM | 6,700 compounds, 0.3% hits | AID 1508611;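 active = mean percent activation in the counterscreen above 29.09%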;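 note: counterscreen on off-target GPR119 to flag nonselective hits from the GPR151 activator screen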
An asterisk follows results filed as active; nt = no result shown.

SMILES	TEAD-YAP block	FBW7 act	GPR151 ag	MITF inh	GPR151 conf act	GPR119 counter
O=C1CCCN1CCCNc1nc(NCc2cccnc2)nc2c1ncn2CCN1CCCC1=O	-7.2	0.2	6.7*	15.5	-0.9	-15.3
NC(=O)C1CCN(Cc2cccc(Cl)c2)CC1	6.7	0.4	5.1*	40.5	1.0	5.6
O=[N+]([O-])c1ccc(OCCCn2cncn2)cc1	11.0	0.0	3.1	-1.7	nt	nt
Cc1cnc(-c2ccc(C(=O)N3CCN(C)CC3)cc2)nc1NCCCN1CCCC1=O	4.8	0.1	-1.1	-4.4	nt	nt
O=C(CCSc1ccccc1)Nc1nc2ccc(F)cc2s1	0.5	0.0	0.0	7.2	nt	nt
Cc1ccc(C(=O)Oc2ccc(Br)cc2)cc1C	-6.9	0.1	-0.4	3.7	nt	nt
CCOC(CCn1c(SC(CC)C(=O)NCc2cccnc2)nc2ccccc2c1=O)OCC (stereo not given)	2.9	0.2	7.0*	-6.9	-1.5	-18.4
c1cc(-c2ccc3nc(-c4ccncc4)[nH]c3c2)ccn1	-43.3	-0.4	0.4	-5.5	nt	nt
CC(=O)c1cccc(NC(=O)CCC(=O)Nc2cccc(C(C)=O)c2)c1	8.6	0.1	-1.0	9.9	nt	nt
C=CCCC(=O)NCc1cc(NS(=O)(=O)c2ccccc2Cl)cc(C(=O)OC)c1	2.7	0.8	-0.1	1.4	nt	nt
CSc1cccc(C(=O)Nc2nc3c(s2)CCCC3)c1	-74.7	-0.1	-0.4	4.8	nt	nt
Cc1nc2cc(C(=O)N3CCCC(N4CCOCC4)C3)ccc2n1-c1ccccc1 (stereo not given)	-5.0	0.2	10.9*	-10.4	0.5	-6.4
CC(NC(=O)CCSCCC(=O)NC(C)c1ccccc1)c1ccccc1 (stereo not given)	-7.0	0.1	-1.5	6.0	nt	nt
Cn1c(=O)n(C)c2cc(C(=O)NCCn3nc(-c4cccs4)oc3=O)ccc21	3.6	0.1	0.7	-16.5	nt	nt
O=C(Nc1cc(C(F)(F)F)cc(C(F)(F)F)c1)C1CC1	4.1	0.3	10.3*	12.0	-1.0	-22.4
O=c1[nH]c2cccnc2[nH]c1=O	6.5	0.1	10.0*	19.5	0.5	-0.6
Cc1cc(NC(=O)c2ccc(N3CCCCS3(=O)=O)cc2)ccc1Br	10.1	0.0	-0.4	19.7	nt	nt
Cc1cc(C)c(/C=C2\SC(N)=NC2=O)c(C)c1	-3.2	0.2	7.8*	-4.0	-0.1	-1.4
CCc1cccc(C)c1NC(=O)Cn1cnc2c(cnn2-c2ccc(OC)cc2)c1=O	4.0	0.0	6.9*	14.2	0.3	7.1
CCCCc1ccc(C2=N/C(=C\c3ccccc3)C(=O)O2)cc1	-1.8	0.0	6.4*	0.9	-0.5	-10.0
CCCOC(=O)CN1C(=O)C2C3c4ccccc4C(c4ccccc43)C2C1=O (stereo not given)	4.0	0.1	5.0*	16.4	-0.9	-15.0
Cc1oc(-c2ccc(Cl)cc2)nc1CS(=O)CC(=O)NC(C)C (stereo not given)	3.1	0.0	9.4*	5.6	-0.5	-9.2
O=C1NCCCCC1NS(=O)(=O)c1cccc2nsnc12 (stereo not given)	-6.6	-0.2	0.4	0.6	nt	nt
O=C(CCN=C1NS(=O)(=O)c2ccccc21)OCc1nc2ccccc2s1	-20.0	0.1	-0.1	10.8	nt	nt
COc1ccc(NC(=O)c2c(-c3ccccc3Cl)noc2C)cc1	-6.1	0.1	1.9	-8.3	nt	nt
SMILES	TEAD-YAP block	FBW7 act	GPR151 ag	MITF inh	GPR151 conf act	GPR119 counter
COc1ccc(C2C(C(=O)NCC3COc4ccccc4O3)c3ccccc3C(=O)N2c2ccc(OC)cc2)cc1 (stereo not given)	7.8	0.4	7.2*	8.3	0.0	-8.2
O=C(Cn1cc(/C=C2\SC(=S)NC2=O)c2ccccc21)NCc1cccs1	5.6	0.3	6.8*	7.3	0.8	-3.3
Cc1cc2n(n1)C(c1cccc(O)c1)Nc1ccccc1-2 (stereo not given)	7.0	-0.2	7.9*	10.5	0.2	3.4
COc1ccc(C(=O)Oc2ccc(/C=C/c3ccncc3)cc2)cc1OC	57.2*	-0.1	5.2*	13.3	-0.4	3.5
O=C(c1c[nH]c2ccc(S(=O)(=O)N3CCCCCC3)cc2c1=O)N1CCOCC1	1.4	-0.1	10.8*	13.8	-0.1	4.4
Cc1ccc(CN2CCN(C/C(Cl)=C/c3ccccc3)CC2CCO)o1 (stereo not given)	7.0	0.2	5.4*	8.3	0.0	-0.8
COc1ccc(NC(=O)c2sc(=S)[nH]c2N)cc1	-30.6	-0.2	5.0*	-4.3	-0.8	-11.7
FC(F)(F)c1cc2[nH]c(C3COc4ccccc4O3)nc2cc1-c1ccncc1 (stereo not given)	-15.3	0.0	8.0*	-4.6	0.3	-1.1
CC12CCC(C(=O)Nc3ccc(Cl)c(Cl)c3)(CC1=O)C2(C)C (stereo not given)	8.5	0.1	1.6	1.7	nt	nt
N#CC1=C(N)Oc2n[nH]c(-c3cccc([N+](=O)[O-])c3)c2C1c1ccc(Cl)c(Cl)c1 (stereo not given)	3.4	-0.4	7.9*	5.2	-0.8	-5.5
O=C1N[C@@H](Cc2ccccc2)C(=O)N2CCN(CCCc3ccccc3)C[C@H]12	8.8	0.4	-1.1	24.2	nt	nt
COc1cc(Nc2nc(NCc3cccc(C(F)(F)F)c3)c3ncn(CCN4CCCC4=O)c3n2)cc(OC)c1OC	1.9	0.4	5.3*	5.4	-0.2	-10.4
Cc1ccccc1OCC(O)CN1CC(C)CC(C)C1 (stereo not given)	8.1	0.0	-0.4	-22.3	nt	nt
CC(=O)Nc1ccc(C(=O)CSc2nncn2C)cc1	-1.4	-0.2	9.6*	1.1	0.5	6.3
COCCNC(=O)[C@@H]1C[C@H](NCc2ccccc2Cl)CN1C1Cc2ccccc2C1	-3.3	-0.1	6.4*	-0.9	0.6	0.1
c1nc(NCCN2CCOCC2)c2[nH]c(-c3ccc(N4CCOCC4)nc3)nc2n1	-14.7	-0.1	1.3	1.9	nt	nt
COc1ccc(OC)c(NC(=O)c2ccc(C)c(Br)c2)c1	-21.4	0.3	7.9*	2.2	-0.4	-10.0
COc1ccc(C(=O)Nc2ccnn2C2CCN(Cc3cn(C)nc3C)CC2)cc1	1.9	0.0	5.6*	9.4	1.6	-14.5
Cn1c(=O)c2c(nc(NCCOCCO)n2Cc2ccc(Cl)c(Cl)c2)n(C)c1=O	-9.7	-0.2	5.2*	-2.7	0.9	5.8
CCc1c(C)sc(NC(=S)NCc2ccc(S(N)(=O)=O)cc2)c1C(=O)OC	-5.5	0.0	6.3*	12.0	-1.0	-12.1
Cc1ccc(N2C(=O)c3cccc4c(Cl)ccc(c34)C2=O)cc1	1.8	-0.1	0.4	-1.6	nt	nt
COc1ccc(CN2CCN(Cc3ccccn3)CC2)cc1	-2.5	-0.1	0.6	42.7	nt	nt
CC(C)N(CCNc1nc(Nc2ccncc2)nc2c1ncn2-c1ccsc1)C(C)C	2.4	-0.1	-1.3	-2.0	nt	nt
COc1ccc(C(=O)NC(=S)N2CCOCC2)cc1	10.3	-0.1	6.1*	0.3	-0.8	6.5
CCc1nnc(NC(=O)C2(c3cccc(F)c3)CCCC2)s1	0.0	0.0	5.2*	7.7	0.7	-2.0
O=S(c1cc(Cl)cc(Cl)c1O)c1cc(Cl)cc(Cl)c1O	-6.4	0.0	6.9*	6.6	1.4	3.9
CCc1cccc(CC)c1NC(=O)CN1C(=O)NC2(CCCCC2C)C1=O (stereo not given)	0.0	-0.1	6.2*	-4.7	0.7	0.1
